Values joined by “and” are separate entries in the source; they are usually repeats but may differ in a detail not shown here. Identical values can stand only once. Records with an inconclusive call do not appear. Active and inactive are the calls of the source. The call rests on the fitted dose curve; in most records, active means well fitted curve in either direction with a large enough effect; inconclusive means small, poorly fitted or top-dose-only effect; inactive means no such curve, though single readings can be large or run the other way.

The assay addresses Lysosomal alpha-glucosidase (Homo sapiens) (UniProt P10253). Put plainly: Confirmation of Inhibitors and Activators of Purified Human alpha-Glucosidase Using an Alternate Red Fluorescent Susbtrate. The conditions noted are these: purified enzyme, red fluorogenic substrate; series mostly up to 63.4 µM; activity change, negative = inhibition: at the top concentration. The text has this:
NIH Chemical Genomics Center [NCGC]
NIH Molecular Libraries Probe Production centers Network [MLPCN]
Assay Submitter (PI): Wei Zheng
Alpha-glucosidase is responsible for hydrolysis of terminal, non-reducing 1,4-linked alpha-D-glucose residues with release of alpha-D-glucose. It is a lysosomal hydrolase that is required for the degradation of a small percentage (1-3%) of cellular glycogen in human. Deficiency of this enzyme results in glycogen-storage disease type II (GSDII), also referred to as Pompe disease, an autosomal recessive disorder. Structurally normal glycogen is accumulated in lysosomes and cytoplasm in affected patients, primarily in muscle tissues. Excessive glycogen storage within lysosomes may interrupt normal functioning of other organelles and leads to cellular injury. In turn, this leads to enlargement and dysfunction of the entire organ involved (eg, cardiomyopathy and muscle weakness).
It has reported that the improper folding and trafficking of alpha-glucosidase resultinged from the genetic mutations may account for a significant number of Pomrope patients. […] We optimized this alpha-glucosidase assay in 1536-well plate format for identifying the novel small molecule inhibitors with the structures other than the sugar analogs in order to develop the new pharmacological chaperones. This assay attempted to confirm hits from the primary screening using an alternate fluor than the primary screen used.
NCGC Assay Protocol Summary:
This is a fluorogenic enzyme assay with resorufin-alpha-D-pyranoside as the substrate and recombinant human alpha-glucosidase as the enzyme preparation. Upon the hydrolysis of this fluorogenic substrate, the resulting product, resorufin, can be excited at 573 nm and emits at 610 nm which can be detected by a standard fluorescence plate reader. Data were normalized to the controls for basal activity (without enzyme) and 100% activity (with enzyme). The AC50 values were determined from concentration-response data modeled with the standard Hill equation.
Assay buffer: 50 mM citric acid (titrated with potassium phosphate to pH 5.0), 0.005% Tween-20, pH 5.0. (pH 5.0 is an optimal condition for this enzyme assay)
1536-well assay protocol for the human alpha-glucosidase:
(1) Add 2 ul/well of enzyme (4 nM final)
(2) Add 23 nL compounds in DMSO solution. The final titration was 0.7 nM to 77 uM.
(3) Add 1 ul of substrate (400 uM final)
(4) Incubate at room temperature for 20 min.
(5) Add 2 ul stop solution (1M NaOH and 1M Glycine mixture, pH 10)
(6) Detect the assay plate in a ViewLux plate reader (PerkinElmer) with Ex=365 nm and Em=440nm.
Keywords: Alpha-glucosidase, Pompe Disease, pharmacological chaperone, chaperone therapy, high throughput screening, alpha-glucosidase inhibitor, MLSMR, MLSCN, NIH Roadmap, qHTS and NCGC
With `CC(=O)c1ccc(N2CCN(S(=O)(=O)c3cc4c(cc3Cl)NC(=O)C4)CC2)cc1`, the Potency was 1.63 µM [inhibitor] (active) and 5.17 µM [inhibitor] (active). Consider `CC(=O)c1ccc(N2CCN(C(=O)c3ccc4c(c3)CC(=O)N4)CC2)cc1`, for which the “activity change, negative = inhibition” value is -10.5% (inactive). For the compound `CCCN1CNc2c(c(=O)[nH]c(=S)n2CCc2ccccc2Cl)C1`, the Potency is 2.51 µM (active). With `CC(=O)c1ccc(N2CCN(S(=O)(=O)c3ccc4c(c3)CCCC(=O)N4)CC2)cc1`, the “activity change, negative = inhibition” value is -0.651% (inactive). The same measure, in the same setting: for `O=C1Cc2cc(S(=O)(=O)N3CCNCC3)ccc2N1` the value was -15.6% (inactive). On the same count and under the same terms, then `CC(=O)c1ccc(N2CCN(S(=O)(=O)c3ccc4[nH]c(=O)oc4c3)CC2)cc1`, with -5.47% (inactive). For `N#CC(=C(\N)Sc1ccccc1N)/C(C#N)=C(/N)Sc1ccccc1N`, the Potency is 44.7 µM (active).

Regarding `CC(O)[C@@H](O)[C@H]1CNc2nc(N)[nH]c(=O)c2N1` (stereo not given in full), the “activity change, negative = inhibition” value is 16% (inactive).

As to `CCCN1CNc2c(c(=O)[nH]c(=S)n2CCc2cccc(Cl)c2Cl)C1`, the Potency is 0.158 µM (active).

In the case of `Cc1ccc(N2CCN(S(=O)(=O)c3ccc4c(c3)CC(=O)N4)CC2)cc1`, the “activity change, negative = inhibition” value was -18.6% [at 130 µM] (inactive). On the same count and under the same terms, for `COc1ccc(C#Cc2cnc(Cl)c3cncnc23)cc1OC` the value was 1.22% (inactive). For the compound `CCCN1CNc2c(c(=O)[nH]c(=S)n2CCc2cc(OC)ccc2OC)C1`, the Potency was 6.31 µM (active).

As to `CCCN1CNc2c(c(=O)[nH]c(=S)n2CCc2c(OC)cccc2OC)C1`, the Potency was 14.1 µM (active). In the case of `CCCN1CNc2c(c(=O)[nH]c(=S)n2CCc2ccc(OC)cc2OC)C1`, the Potency was 2.51 µM (active). For `O=S(=O)(c1ccc(Cl)cc1)N1CCN(c2nc(Nc3cc(Cl)ccc3O)nc3ccccc23)CC1`, the “activity change, negative = inhibition” value was 0.0734% [at 32.7 µM] (inactive). As for `CC(=O)c1ccc(N2CCN(S(=O)(=O)c3ccc4c(c3)CC(C)N4C(C)=O)CC2)cc1` (stereo not given), the “activity change, negative = inhibition” value was -22.6% (inactive).

Take `O=C1Cc2cc(S(=O)(=O)N3CCN(c4cccc(C(F)(F)F)c4)CC3)ccc2N1`: the Potency was 14.9 µM [inhibitor] (active). As for `COc1cc(NS(C)(=O)=O)ccc1Nc1c2ccccc2nc2ccccc12`, the “activity change, negative = inhibition” value was 14.2% (inactive). Take `CC(=O)c1ccc(N2CCN(S(=O)(=O)c3ccc4c(c3)C(=O)OC4)CC2)cc1`: the “activity change, negative = inhibition” value is 0.0821% (inactive).

With `CC(=O)N1CCN(S(=O)(=O)c2ccc3c(c2)CC(=O)N3)CC1`, the Potency is 14.9 µM [inhibitor] (active). Turning to `CCCN1CNc2c(c(=O)[nH]c(=S)n2CCc2ccc(C)cc2C)C1`, the Potency is 2.82 µM (active). Turning to `CCCN1CNc2c(c(=O)[nH]c(=S)n2Cc2ccc(OC)c(OC)c2)C1`, the Potency was 2.82 µM (active). On the same count and under the same terms, for `O=C1Cc2cc(S(=O)(=O)N3CCN(c4ccc(O)cc4)CC3)ccc2N1` the value was 2.37 µM [inhibitor] (active). With `CCCN1CNc2c(c(=O)[nH]c(=S)n2CCc2ccc(C)cc2)C1`, the Potency is 11.2 µM (active). Same read-out and setting: then `CCCN1CNc2c(c(=O)[nH]c(=S)n2CCc2cccc(Cl)c2)C1`, with 11.2 µM (active). As to `OCC1NCC(O)C(O)C1O` (stereo not given), the “activity change, negative = inhibition” value was -95.2% (inactive).

`CC(=O)c1ccc(N2CCN(S(=O)(=O)c3ccc4c(c3)n(C)c(=O)n4C)CC2)cc1`: the “activity change, negative = inhibition” value was -9.43% (inactive). In the case of `CCCN1CNc2c(c(=O)[nH]c(=S)n2CCc2cccc(C)c2)C1`, the Potency was 7.08 µM (active). With `CCCN1CNc2c(c(=O)[nH]c(=S)n2CCc2ccc3c(c2)OCCO3)C1`, the Potency is 1.12 µM (active). Regarding `CC(=O)c1ccc(N2CCN(S(=O)(=O)c3ccc4c(c3)OCC(=O)N4)CC2)cc1`, the “activity change, negative = inhibition” value is -13.8% (inactive). Turning to `CCCN1CNc2c(c(=O)[nH]c(=S)n2CCc2cccc(C)c2C)C1`, the Potency was 1.12 µM (active). Consider `COc1ccc(CCn2c3c(c(=O)[nH]c2=S)CN(CC(C)C)CN3)cc1OC`, for which the Potency is 0.631 µM (active). Take `N#Cc1ccc(N2CCN(S(=O)(=O)c3ccc4c(c3)CC(=O)N4)CC2)cc1`: the Potency is 3.26 µM [inhibitor] (active).

Regarding `Cc1nc(N=Nc2cc(S(=O)(=O)O)c3cc([N+](=O)[O-])cc(S(=O)(=O)O)c3c2)c(COP(=O)(O)O)c(C=O)c1O`, the “activity change, negative = inhibition” value is -33.5% (inactive). Take `O=C1Cc2cc(S(=O)(=O)N3CCN(c4ccc([N+](=O)[O-])cc4)CC3)ccc2N1`: the Potency is 3.26 µM [inhibitor] (active). In the case of `CCCCN1C[C@H](O)[C@@H](O)[C@H](O)[C@H]1CO`, the “activity change, negative = inhibition” value was -96.3% (inactive).

On to `CCCN1CNc2c(c(=O)[nH]c(=S)n2CCc2ccc(C)c(C)c2)C1`, for which the Potency is 1.12 µM (active). Consider `CCCN1CNc2c(c(=O)[nH]c(=S)n2CCC)C1`, for which the “activity change, negative = inhibition” value was -4.77% (inactive). Regarding `CC(=O)c1ccc(N2CCN(S(=O)(=O)c3ccc4c(c3)oc(=O)n4C)CC2)cc1`, the “activity change, negative = inhibition” value was -15.5% (inactive).

Consider `CC(=O)c1ccc(N2CCN(S(=O)(=O)c3ccc4c(c3)C(Cl)(Cl)C(=O)N4)CC2)cc1`, for which the Potency is 41.1 µM [inhibitor] (active).

Values taken from PubChem BioAssay AID2110 (National Center for Advancing Translational Sciences (NCATS), 2009).
